Screens deposited in PubChem by National Center for Advancing Translational Sciences (NCATS).
A selection: hits, their analogues and other compounds. The true share with any hit is near 12%.
Sfp PPTase inh: inhibitors of Bacillus subtilis Sfp phosphopantetheinyl transferase | Potency, µM, for the others: largest response in the series, negative = inhibition, hits mostly inhibitors | Q9F4F7 | Biochemical Sfp PPTase activity, qHTS | 3.5% of 310,000 active;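 also: the enzyme is Sfp with the accession as filed and its product quenches rhodamine fluorescence; potency is read from the fitted curve at half-maximal effect; 0% = enzyme reaction without inhibitor and -100% = no enzyme wells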
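Step 1, compound plus 15 nM Sfp-PPTase, 15 min, room temperature. Step 2, add rhodamine-CoA (5 uM) and BHQ-2-YbbR (12.5 uM). Step 3, read 525/598 nm fluorescence at 0 and 30 min.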
HP1b chromo inh: inhibitors of HP1-beta chromodomain binding to methylated histone tails; Potency, µM (top dose mostly 114 µM), inactives show top-dose activity change, negative = inhibition, hits mostly inhibitors; P83916; 0.56% of 390,000 active; AlphaScreen HP1-beta / biotin-H3K9me3 peptide binding; also: potency is read from the fitted curve at half-maximal effect; nearly all actives have a fitted effect of over 70% in size
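AlphaScreen: HP1-beta (50 nM) preformed 30 min with biotin-H3(1-18)K9me3 peptide (50 nM) in PBS pH 7.4, 0.01% Tween-20. Compound added for 30 min at RT, then streptavidin donor/nickel chelate acceptor beads (10 ug/mL) for 30 min.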
L3MBTL1 inh: L3MBTL1 (human) inhibition. AlphaScreen L3MBTL1–H3K9me1 peptide binding. Potency, µM (doses to about 57.1 µM), without a hit: at the top dose activity, negative = inhibition, usual class: inhibitors. 0.66% of 230,000 active; also: potency is read from the fitted curve at half-maximal effect; % is scaled to controls: 0 for no effect and ±100 for the full control effect; nearly all actives have a fitted effect of over 60% in size
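Displacement of a biotinylated histone H3(1-15) peptide monomethylated at Lys9 (75 nM) from L3MBTL1 (50 nM) was measured by AlphaScreen after a 30 min room-temperature compound incubation; cefsulodin titration served as intraplate control.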
BAZ2B block: blocks human BAZ2B | 4.4% of 360,000 active | AID 504333 | Potency, µM (series often up to 114 µM), inactives show at the top dose activity change, negative = inhibition, actives largely listed as inhibitors | AlphaScreen BAZ2B-H3K14Ac peptide displacement; also: potency is read from the fitted curve at half-maximal effect; % is scaled to controls: 0 for no effect and ±100 for the full control effect; nearly all actives have a fitted effect of over 60% in size
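Multi-concentration screen (max 110 uM) measuring displacement of acetylated histone H3 peptide from BAZ2B by AlphaScreen, using 50 nM protein, 50 nM peptide and 10 ug/mL streptavidin donor plus Ni-chelate acceptor beads.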
G9a inh-1: G9a (human) methyltransferase inhibition; Potency, µM (titrated, usually from 102 µM), for the others: top-dose activity, negative = inhibition, most hits filed as inhibitors; 8.8% of 350,000 active; Q96KQ7; G9a H3K9 monomethylation, AlphaScreen, 2 h; also: potency is read from the fitted curve at half-maximal effect; % is scaled to controls: 0 for no effect and ±100 for the full control effect; nearly all actives have a fitted effect of over 75% in size
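AlphaScreen detection with an anti-monomethyl H3K9 antibody quantified product after a 2 h room-temperature reaction containing 500 nM biotinylated H3K9 peptide, 20 µM SAM and 20 nM enzyme, which had been preincubated 15 min with compound.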
JMJD2A Tudor inh: blocks the human JMJD2A Tudor domain; Potency, µM (doses to about 114 µM), for the others: top-dose activity change, negative = inhibition, usual class: inhibitors; 4.4% of 390,000 active; AID 504339; AlphaScreen JMJD2A-Tudor / H3K4me3 peptide binding; O75164; also: potency is read from the fitted curve at half-maximal effect; % is scaled to controls: 0 for no effect and ±100 for the full control effect; nearly all actives have a fitted effect of over 50% in size
JMJD2E inh-1: inhibitors of human JMJD2E demethylase, 8HQ series round 1. shares compounds with BAZ2B block. JMJD2E demethylase, FDH-coupled NADH fluorescence. Potency, µM (titrated, usually from 57 µM), inactives show at the top dose activity, negative = inhibition, actives largely listed as inhibitors. 89% of 130 active
ME-1 growth: reduces ME-1 leukemia cell proliferation; AID 504370; Potency, µM (top dose mostly 56.1 µM), without a hit: at the highest dose activity change, negative = inhibition, usual class: inhibitors; shares compounds with BAZ2B block; 20% of 140 active; ME-1 cell proliferation, ATP luminescence, 48 h
JMJD2E inh-2: JMJD2E (human) demethylase inhibition, confirmation. AID 2677. Potency, µM (series often up to 56.8 µM), without a hit: top-dose activity change, negative = inhibition, hits mostly inhibitors. shares compounds with JMJD2A Tudor inh. 93% of 140 active. Recombinant JMJD2E, FDH-coupled NADH fluorescence (FDH is formaldehyde dehydrogenase)
FDH inh: FDH (Pseudomonas putida) inhibition counter-screen; 10% of 140 active; FDH enzyme assay, NADH fluorescence kinetic; Potency, µM (titrated, usually from 56.7 µM), inactives show top-dose activity, negative = inhibition, usual class: inhibitors; shares compounds with JMJD2A Tudor inh; AID 2680
G9a inh-2: confirmation of human histone methyltransferase G9a inhibitors; shares compounds with JMJD2A Tudor inh; G9a H3K9 monomethylation, AlphaScreen, 2 h; Potency, µM, actives largely listed as inhibitors; 89% of 370 active; AID 588344; also: potency is read from the fitted curve at half-maximal effect; nearly all actives have a fitted effect of over 65% in size
An asterisk follows results filed as active; ? = inconclusive; . = no result given; ! = a repeat was not active; [ ] = remark or other dose. Calls follow the shape of the dose curve; as a rule, active = well fitted curve in the direction sought with a large enough effect; inconclusive = small, poorly fitted or top-dose-only effect, or another doubt; inactive = no such curve, though single readings can be large; an effect the other way counts as inactive or inconclusive.

SMILES	Sfp PPTase inh	HP1b chromo inh	L3MBTL1 inh	BAZ2B block	G9a inh-1	JMJD2A Tudor inh	ME-1 growth	others
COc1ccc(OCC(=O)N2CCN(Cc3ccc(SC)cc3)CC2)cc1	13%	?	2%	50µM*!	2.2µM*	2.5µM*	.	G9a inh-2=32*
CN1Cc2ccccc2[C@@H]2c3cccc4[nH]cc(c34)C[C@H]21	79µM*!	.	.	.	13µM*	.	11µM*
Cn1c(CNC(=O)c2ccco2)nnc1SCC(=O)N1c2ccccc2Sc2ccccc21	-4%	21%	.	-35%	?	-7%	.	G9a inh-2=1*
CN1CC[C@]2(C)c3cc(O)ccc3N(C)[C@@H]12	-24%	.	.	.	8.9µM*	.	.	JMJD2E inh-2=10µM*;FDH inh=?
CN(N=O)c1ccc(O)c(O)c1	.	.	.	.	0.5µM*	.	-16%
NC[C@@H]1O[C@H](O[C@H]2[C@H](O)[C@@H](O[C@H]3[C@H](O)[C@H](N)C[C@H](N)[C@H]3O[C@@H]3O[C@H](CO)[C@@H](O)[C@H](O)[C@@H]3N)O[C@H]2CO)[C@@H](N)[C@H](O)[C@@H]1O	17%	.	.	.	29%[21.5 µM]	.	.
NCCc1cc(O)c(O)cc1O	63µM*	28µM*	.	.	-143%[2.33 µM]	10µM*	?
C[C@H](CO)N1C[C@H](C)[C@@H](CN(C)C(=O)Nc2ccc(C(F)(F)F)cc2)Oc2c(NS(=O)(=O)c3cccs3)cccc2C1=O	.	39%	1%	.	.	-7%	.
O=C(O)c1ccc(O)c2ncc(N3CCNCC3)cc12	.	.	.	.	.	.	.	JMJD2E inh-1=4.1µM*;JMJD2E inh-2=?;FDH inh=-36%
C[n+]1cccc(C(=O)NCC2CCCO2)c1 (configuration not stated)	-2%	16%	2%	-2%	?	-3%	.
CC[n+]1c(-c2ccccc2)c2cc(N)ccc2c2ccc(N)cc21	?	?	.	.	13µM*	?	10µM*
COC(=O)[C@@H]1C[C@H]2CC[C@H](O)C[C@H]2N1CC1CC1	2%	.	.	.	.	.	.
NC(Cc1cc(O)c(O)cc1O)C(=O)O (configuration not stated)	.	.	0.16µM*	0.89µM*	0.45µM*	.	-13%
C[N+]1([O-])[C@@H]2CC(OC(=O)[C@@H](CO)c3ccccc3)C[C@@H]1[C@H]1O[C@H]12 (some centres not stated)	0%	.	.	.	9%[59 µM]	.	.
O=C1C=CC(=O)c2c(O)cccc21	-23%	.	.	.	?	.	22µM*
COc1cc(CNC(=O)CCCC/C=C/C(C)C)ccc1O	-4%	51%	-5%	9%	4%[59 µM]	-6%	.
Cc1nc2cnc(N3CCNCC3)nc2n(C)c1=O	10%	.	.	.	0%[12.7 µM]	.	.
Cc1cc(=O)oc2c1c(C)nn2-c1nn[nH]n1	2%	?	.	40µM*	0.71µM*	14µM*	.	G9a inh-2=0.36*
CN1CCN(P(=O)(c2ccccc2)c2nc3ccccc3s2)CC1 (configuration not stated)	10%	28%	5%	-3%	-6%	-12%	.
COc1ccccc1N1CCN(CCc2ccccc2)CC1	-6%	6%	-1%	-32%	-21%	-6%	.
O=c1[nH]c(=S)[nH]c(O)c1/C=C1/C=c2ccccc2=N1	-19%	45%	-3%	?	.	?	.
CC(C)[C@H]1C(=O)N2CCC[C@H]2[C@]2(O)O[C@](NC(=O)[C@@H]3C=C4c5cccc6[nH]cc(c56)C[C@H]4N(C)C3)(C(C)C)C(=O)N12	56µM*	3%	-16%	?	10µM*	-34%	-8%[25.6 µM]
O=c1[nH]c(=O)n([C@H]2C[C@H](O)[C@@H](CO)O2)cc1/C=C/Br	3%	.	.	.	17%[12.7 µM]	.	.
